# Screening data: PubChem BioAssay, several laboratories
# Cav32 inh – human Cav3.2 channel inhibition, primary screen; O95180; Cav3.2-expressing cells, Fluo-4 calcium fluorescence FDSS; hits give low values; B-score at 10 µM; 4% of 100,000 active; AID 449739;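 active means single-dose well whose peak fluorescence ratio is a statistical outlier from its plate by either plate-standardised score or position-corrected B-score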
# CYP2C19 activ – increases human CYP2C19 enzyme activity; P33261; recombinant CYP2C19, luciferin-H EGE luminescence; hits give high values; 0 = fully inhibited enzyme, 1 = untreated enzyme; activation factor at 5 µM; 96,000 tested, under 10 active; AID 1025;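 active means activation factor of at least 2 at 5 µM in the primary screen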
# CYP2C9 act – activators of human CYP2C9; P11712; recombinant CYP2C9, luciferin-H conversion, luminescence; hits give high values; factor 1 = untreated enzyme, 0 = blocked; activation factor at 5 µM; 1.4% of 96,000 active;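 active means activation factor of 2 or more for CYP2C9 at a 5 µM dose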
# Target sequence (P11712 whole entry, looked up): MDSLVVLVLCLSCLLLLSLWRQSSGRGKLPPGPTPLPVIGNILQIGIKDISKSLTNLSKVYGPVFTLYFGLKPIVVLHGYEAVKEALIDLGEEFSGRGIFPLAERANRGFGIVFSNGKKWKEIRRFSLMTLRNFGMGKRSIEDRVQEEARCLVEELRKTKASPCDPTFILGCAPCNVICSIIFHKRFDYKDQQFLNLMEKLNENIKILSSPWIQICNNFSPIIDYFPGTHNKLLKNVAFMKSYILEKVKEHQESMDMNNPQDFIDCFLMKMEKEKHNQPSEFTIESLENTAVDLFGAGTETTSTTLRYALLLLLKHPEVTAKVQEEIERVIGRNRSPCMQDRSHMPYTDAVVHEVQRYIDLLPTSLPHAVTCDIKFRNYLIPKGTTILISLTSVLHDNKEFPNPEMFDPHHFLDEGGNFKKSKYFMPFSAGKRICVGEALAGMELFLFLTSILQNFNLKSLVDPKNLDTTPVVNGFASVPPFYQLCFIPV
# CYP2C9 inhib – blocks human cytochrome P450 2C9 | AID 777 | inhibition, % at 5 µM | CYP2C9 Supersomes, luciferin-H conversion, luminescence | 20% of 96,000 active;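 active means blocking of liver enzyme CYP2C9 beyond about 50% at 5 µM, limit read from the data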
# CYP2C19 inh – inhibitors of human CYP2C19. 21% of 96,000 active. CYP2C19 Supersomes, luciferin-H EGE luminescence, 30 min. P33261. AID 778. inhibition, % at 5 µM;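 active means CYP2C19 inhibition above a set limit at 5 µM in the primary screen, cut at about 50% in these data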
# Hits are given with their value; 0 = inactive; - = not tested or not shown. An excerpt weighted towards active compounds, which were near 27% of everything screened.
SMILES,Cav32 inh,CYP2C19 activ,CYP2C9 act,CYP2C9 inhib,CYP2C19 inh
Cc1cccc(NC(=O)CSc2nnc([C@@H](N)Cc3c[nH]c4ccccc34)o2)c1C,0,0,0,0,0
C#CCOCOCC#CCN(CC)CC,0,0,0,0,0
COCCCn1c(N)c(C(=O)OCCOC)c2nc3ccccc3nc21,0,0,0,0,0
C=CCNC(=O)c1c(N)n(CCN2CCOCC2)c2nc3ccccc3nc12,0,0,0,0,0
Cc1nc2cc(C(F)(F)F)ccc2n1C1CCN(Cc2nnnn2Cc2ccc3c(c2)OCO3)CC1,0,0,0,92,57
COC(=O)c1c(N)n(Cc2ccc(OC)cc2)c2nc3ccccc3nc12,0,0,0,71,75
CCCNC(=O)c1c(N)n(Cc2ccc3c(c2)OCO3)c2nc3ccccc3nc12,0,0,0,0,0
Nc1c(C(=O)OCC2CCCO2)c2nc3ccccc3nc2n1Cc1cccs1 (centres undefined),0,0,0,57,0
Cc1nc2cc(C(F)(F)F)ccc2n1C1CCN(Cc2nnnn2Cc2cccs2)CC1,0,0,0,79,0
Nc1c(C(=O)NC2CCCC2)c2nc3ccccc3nc2n1CC1CCCO1 (centres undefined),-6.4,0,0,0,0
CCN(CC)c1ccc(CN2CC=C(c3ccc(F)cc3)CC2)cc1,0,0,0,0,0
CN1/C(=C\C=C\C2=[N+](C)c3ccc4ccccc4c3C2(C)C)C(C)(C)c2ccccc21,-5.9,0,0,56,67
CCC(C)(C)n1nnnc1C(c1cccs1)N1CC=C(c2ccc(F)cc2)CC1 (centres undefined),0,0,0,79,56
CC1(C)CN=C(NCc2ccccc2Cl)S1,0,0,0,0,65
COc1ccc(Cn2c(N)c(C(=O)NCc3ccco3)c3nc4ccccc4nc32)cc1OC,-,0,0,79,0
O=C(CNS(=O)(=O)c1cccs1)N1CCC2(CC1)OCCO2,-,0,0,0,52
CCOc1ccc(-n2c(CC)nc3ccccc3c2=O)cc1,0,0,0,0,0
CCCC/C(=N\O)c1c[nH]c2ccccc12,0,0,0,0,69
c1ccc(CCn2nnnc2CN2CCC(n3nnc4ccccc43)CC2)cc1,0,0,0,68,69
CC(C)N1C(=O)CC2(CC[N+](C)(CCOC(=O)C(O)(c3ccccc3)c3ccccc3)CC2)C1=O (centres undefined),0,0,0,0,0
Oc1cccc(/C=N/NP(=S)(c2ccccc2)c2ccccc2)c1,0,0,0,99,94
CCC(=NCCO)c1c(O)n(-c2ccc(Cl)cc2)c(=O)[nH]c1=O,0,0,0,0,0
CCCN(CC#CCO)CCC,0,-,-,-,-
Cc1cc(C)n2c(Br)c(CN3CC4CC(C3)c3cccc(=O)n3C4)nc2n1 (centres undefined),0,-,-,-,-
CC(=O)c1ccc2c(c1)C1C(Cl)C(Sc3ccccc3[N+](=O)[O-])CC1C(c1ccccc1)N2 (centres undefined),0,0,0,74,0
SMILES,Cav32 inh,CYP2C19 activ,CYP2C9 act,CYP2C9 inhib,CYP2C19 inh
O=C1NC(=O)C2(Cc3ccccc3N3CCOCC32)C(=O)N1c1ccccc1 (centres undefined),0,0,0,0,0
Fc1ccc2c(c1)nnn2C1CCN(Cc2ccccc2)CC1,0,0,0,0,0
CC1(C)C2CC=C(CN3CCC(O)CC3)C1C2 (centres undefined),0,0,0,0,0
COCCOC(=O)c1c(N)n(Cc2ccc(OC)cc2)c2nc3ccccc3nc12,0,0,0,83,64
COC(=O)C1=C(c2cc3ccccc3s2)C[C@@H]2CC[C@H]1N2C(=O)NC1CCCCC1,0,-,-,-,-
CCCNC(=O)c1c(N)n(Cc2ccco2)c2nc3ccccc3nc12,0,0,0,0,0
COc1ccn(C)c(=O)c1C#N,0,-,-,-,-
CCOC(=O)c1c(N)n(Cc2ccc(OC)cc2)c2nc3ccccc3nc12,0,0,0,0,0
Fc1ccc(C2=CCN(C(c3cccs3)c3nnnn3CCc3ccccc3)CC2)cc1 (centres undefined),0,0,0,74,50
CCCCN1C(=O)NC(=O)C2(Cc3c(nc4c(C)cccn4c3=O)N3CCc4ccccc4C32)C1=O (centres undefined),-,0,0,89,77
COC(=O)C1=CO[C@H](C)[C@H]2CN3CC[C@@]4(C(=O)Nc5ccccc54)[C@@H]3C[C@H]12,0,-,-,-,-
CN1CSC(=S)N(C)C1,0,0,0,0,0
Cc1cccc(-n2c(O)c(C=NCCCN3CCOCC3)c(=O)[nH]c2=O)c1C,0,0,0,0,0
Cc1ccc(OCC(=O)N2CCN(C)CC2)c(Br)c1,-,0,0,0,0
CCCCn1c(O)c(C(CC)=NCc2ccc3c(c2)OCO3)c(=O)[nH]c1=O,-5.1,0,0,82,74
C=CCn1c(O)c(C(CC)=NCc2cc(OC)cc(OC)c2)c(=O)[nH]c1=O,0,0,0,95,0
CCOC(=O)c1c(-c2ccc(OC)cc2)oc2ccc(OC(=O)N(C)C)cc12,0,0,0,0,0
COC(=O)c1ccc(COc2cc(C)cc3oc(=O)c4c(c23)CCCC4)o1,0,0,0,98,79
CC1(C)CN=C(Nc2ccccc2C(F)(F)F)S1,0,0,0,0,0
Fc1ccc2c(c1)nnn2C1CCN(Cc2nnnn2CCc2ccccc2)CC1,0,0,0,95,78
CCCSc1nc(O)c(CC)c(=O)n1C(C)CC (centres undefined),0,0,0,0,0
CC(C)OCCCNC(=O)c1c(N)n(Cc2cccs2)c2nc3ccccc3nc12,0,0,0,91,0
Cc1nc2ccccc2n1C1CCN(Cc2nnnn2CCc2ccccc2)CC1,0,0,0,0,0
COc1ncccc1C(=O)NCC(CC(=O)O)c1ccccc1 (centres undefined),0,0,0,0,0
CCCCn1c(O)c(C(C)=NC(Cc2c[nH]c3ccccc23)C(=O)OC)c(=O)[nH]c1=O (centres undefined),-4.3,0,0,97,95
SMILES,Cav32 inh,CYP2C19 activ,CYP2C9 act,CYP2C9 inhib,CYP2C19 inh
O=c1[nH]c(=O)n(CCC2=CCCCC2)c(O)c1C=Nc1cccc(F)c1,0,0,0,0,0
CC(C)(C)n1c(O)c(C=Nc2ccc3c(c2)CCC3)c(=O)[nH]c1=O,0,0,0,74,0
O=c1[nH]c(=O)n(Cc2ccco2)c(O)c1C=NCCCn1ccnc1,-,0,0,0,0
C=CCn1c(O)c(C(CC)=NCCCO)c(=O)[nH]c1=O,0,0,0,0,0
Cc1ccc(-n2nc(C)cc2NC(=O)COc2cc(C)cc3oc(=O)c4c(c23)CCC4)cc1,0,0,0,80,0
CCCCCCn1c(O)c(C(C)=NC)c(=O)[nH]c1=O,0,0,0,61,83
COc1cccc(OCC(=O)N2CCN(C)CC2)c1,0,0,0,0,54
COC(=O)C1=C(c2cc3ccccc3s2)C[C@@H]2CC[C@H]1N2C(=O)NCc1ccc(F)cc1,-3.4,-,-,-,-
COC(=O)C1=C(c2cccc(OC)c2OC)C[C@@H]2CC[C@H]1N2C(=O)NCCNC(C)=O,0,-,-,-,-
